Results: the supplement of paper PMC9135407
Counter-ions that a name gives are not always drawn.

What follows are molecules tested on primary human hepatic stellate cells (donor 1) (assay: PSMB2 reference mRNA level vs DMSO (fold); higher = more PSMB2 expression). Settings: 48 h.
Experimental: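 Secondary qRT-PCR screen in primary human HSCs (donor 1), 384-well plates, with compounds dispensed in quadruplicate and incubated for 48 h. Cells-to-CT lysates were used for multiplexed TaqMan qPCR of ACTA2 or COL1A1 with PSMB2 as reference. Fold changes versus DMSO come from a linear model (Ct_gene ~ Ct_PSMB2 + plate + chemical). A hit is defined as COL1A1 and ACTA2 FC <0.5 (FDR <0.05) with PSMB2 between 0.2 and 2.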
For O=C1Nc2ccccc2/C1=C1/Nc2ccccc2C1=O [Indirubin] (63.5333 µM), the “PSMB2 reference mRNA level” value was 1.03.
For Cc1ccc(NC(=O)c2ccc(CN3CCN(C)CC3)cc2)cc1Nc1nc(-c2cccnc2)cs1 [Masitinib (AB1010, Masivet)] (6.66667 µM), the “PSMB2 reference mRNA level” value was 0.679.
In the case of Cc1ccc(NC(=O)C(C)C)cc1C1CCN(Cc2ccc(Oc3ccc(F)c(F)c3)cc2)CC1 (33.3333 µM), the “PSMB2 reference mRNA level” value is reported as 2.26.
For COC(=O)C[C@](O)(CCCC(C)(C)O)C(=O)O[C@@H]1C(OC)=C[C@]23CCCN2CCc2cc4c(cc2[C@H]13)OCO4 [Homoharringtonine] (33.3333 µM), the “PSMB2 reference mRNA level” value was 0.38.
CN1CCN2c3ccccc3Cc3ccccc3C2C1 (stereo not given) [Mianserin hcl] (25.2333 µM) was tested, and the “PSMB2 reference mRNA level” value was 1.26.
CCN1CCC(n2cc(CNc3cc(Cl)c4ncc(C#N)c(Nc5ccc(F)c(Cl)c5)c4c3)nn2)CC1 (33.3333 µM) was tested, and the “PSMB2 reference mRNA level” value was 0.0139.
In the case of N=C(N)SCCc1ccc(OCc2ccc([N+](=O)[O-])cc2)cc1 [KB-R7943 mesylate] (33.3333 µM), the “PSMB2 reference mRNA level” value is reported as 0.61.
In the case of CCCSc1ccc2[nH]c(NC(=O)OC)nc2c1 [Albendazole] (33.3333 µM), the “PSMB2 reference mRNA level” value is reported as 1.65.
C[C@]12CC[C@H](O)CC1=CC[C@@H]1[C@@H]2CC[C@]2(C)C(n3cnc4ccccc43)=CC[C@@H]12 [Galeterone] (33.3333 µM) was tested, and the “PSMB2 reference mRNA level” value was 0.0945.
For CC[C@@H]1C(=O)N(C)c2cnc(Nc3ccc(C(=O)NC4CCN(C)CC4)cc3OC)nc2N1C1CCCC1 (33.3333 µM), the “PSMB2 reference mRNA level” value was 0.0022.
For COc1cc2nc(N3CCCN(C)CC3)nc(NC3CCN(Cc4ccccc4)CC3)c2cc1OC (3.33333 µM), the “PSMB2 reference mRNA level” value was 0.211.
With [O-][S+](c1ccccc1)c1ccc2nnnn2n1 (stereo not given) (33.3333 µM) the “PSMB2 reference mRNA level” value was 0.000399.
With NC(N)=NC(=O)c1nc(Cl)c(N2CCCCCC2)nc1N [5-(N,N-hexamethylene)amiloride] (33.3333 µM) the “PSMB2 reference mRNA level” value was 0.641.
With CCN(CC)CC#CCOC(=O)C(O)(c1ccccc1)C1CCCCC1 (stereo not given) [Oxybutynin chloride] (16.9333 µM) the “PSMB2 reference mRNA level” value was 1.08.
For CN(C)CCC(c1ccc(Br)cc1)c1ccccn1 (stereo not given) [Brompheniramine maleate] (33.3333 µM), the “PSMB2 reference mRNA level” value was 1.3.
In the case of CNCc1ccc(C)c(NC(=O)c2ccc(Nc3nc(-c4ccccc4)c4ccccc4n3)cc2)c1 (33.3333 µM), the “PSMB2 reference mRNA level” value is reported as 0.000816.
In the case of CN(C)Cc1c(C(=O)NCCOc2ccc(C(=O)NO)cc2)oc2ccccc12 (33.3333 µM), the “PSMB2 reference mRNA level” value is reported as 0.5.
With OCCN1CCN(CCCN2c3ccccc3Sc3ccc(C(F)(F)F)cc32)CC1 (33.3333 µM) the “PSMB2 reference mRNA level” value was 0.145.
Cc1[nH]c(/C=C2\C(=O)Nc3ccc(S(=O)(=O)N(C)c4cccc(Cl)c4)cc32)c(C)c1C(=O)N1CCN(C)CC1 (33.3333 µM) was tested, and the “PSMB2 reference mRNA level” value was 0.98.
For CCCCCCCCc1ccc(CCC(N)(CO)CO)cc1 [Fingolimod (FTY720) HCl] (11.1 µM), the “PSMB2 reference mRNA level” value was 3.91.
For CC(C)c1cc(-c2n[nH]c(=O)n2-c2ccc3c(ccn3C)c2)c(O)cc1O [Ganetespib (STA-9090)] (33.3333 µM), the “PSMB2 reference mRNA level” value was 0.415.
With CN1CCC(NC(=O)c2cc(-c3c(O)cc(O)cc3Oc3ccc([N+](=O)[O-])cc3)on2)CC1 (33.3333 µM) the “PSMB2 reference mRNA level” value was 0.306.
With COc1cc2ncn(-c3cc(OCc4ccccc4C(F)(F)F)c(C(N)=O)s3)c2cc1OC (33.3333 µM) the “PSMB2 reference mRNA level” value was 1.6.
For NS(=O)(=O)C#Cc1ccccc1 [Pifithrin->m] (33.3333 µM), the “PSMB2 reference mRNA level” value was 5.28.
In the case of CCN(CC)CCNC(=O)c1c(C)[nH]c(/C=C2\C(=O)Nc3ccc(F)cc32)c1C (6.66667 µM), the “PSMB2 reference mRNA level” value is reported as 2.81.
With CNCc1ccc(-c2cc(-c3nc(-c4ccc(S(=O)(=O)C(C)C)cc4)cnc3N)on2)cc1 (11.1 µM) the “PSMB2 reference mRNA level” value was 0.118.
For CC[C@]1(O)C[C@@H]2CN(CCc3c([nH]c4ccccc34)[C@@](C(=O)OC)(c3cc4c(cc3OC)N(C)[C@H]3[C@@](O)(C(=O)OC)[C@H](OC(C)=O)[C@]5(CC)C=CCN6CC[C@]43[C@@H]65)C2)C1 [Vinblastine sulfate] (33.3333 µM), the “PSMB2 reference mRNA level” value was 0.0998.
With CCOC(=O)C1=C(COCCN)NC(C)=C(C(=O)OC)C1c1ccccc1Cl (stereo not given) (33.3333 µM) the “PSMB2 reference mRNA level” value was 1.28.
For CN1CCN(C2=Cc3ccccc3Oc3ccc(Cl)cc32)CC1 (33.3333 µM), the “PSMB2 reference mRNA level” value was 0.977.
For Cn1cc(CNCC2CCN(c3ncc(C(=O)NO)cn3)CC2)c2ccccc21 [Quisinostat] (33.3333 µM), the “PSMB2 reference mRNA level” value was 0.103.
In the case of CC(/C=C/C(=O)NO)=C\[C@@H](C)C(=O)c1ccc(N(C)C)cc1 [Trichostatin A] (3.33333 µM), the “PSMB2 reference mRNA level” value is reported as 1.36.
With c1ccc2c(NCCCCCCCNc3c4c(nc5ccccc35)CCCC4)c3c(nc2c1)CCCC3 [bis(7)-Tacrine] (3.33333 µM) the “PSMB2 reference mRNA level” value was 0.971.
With Cc1cnc(-c2cnc(NCCNc3ccc(C#N)cn3)nc2-c2ccc(Cl)cc2Cl)[nH]1 (33.3333 µM) the “PSMB2 reference mRNA level” value was 2.78.
For Cc1nc2ccc(-n3ncc(C(=O)c4cc5ccccc5[nH]4)c3N)cc2[nH]1 (33.3333 µM), the “PSMB2 reference mRNA level” value was 0.324.
In the case of C[C@@H]1CN(CCCn2c3ccccc3c3ccccc32)C[C@H](C)N1 [Rimcazole dihydrochloride] (33.3333 µM), the “PSMB2 reference mRNA level” value is reported as 0.0107.
For Clc1ccccc1CNCC1CCC(CNCc2ccccc2Cl)CC1 (stereo not given) (33.3333 µM), the “PSMB2 reference mRNA level” value was 0.138.
For CNCCCC1c2ccccc2C=Cc2ccccc21 [Protryptyline hydrochloride] (22.2333 µM), the “PSMB2 reference mRNA level” value was 1.06.
Nc1ccc(C(=O)Nc2cccc(-c3nc(N4CCOCC4)c4oc5ncccc5c4n3)c2)cn1 (6.66667 µM) was tested, and the “PSMB2 reference mRNA level” value was 3.27.
For CCC/C=C\C=C/C(=O)N[C@@H](CC(N)=O)C(=O)NC(CC(N)=O)C(=O)N[C@@H](C(=O)N[C@H](CCCN)C(=O)N[C@@H](C(=O)N[C@@H](C(=O)N[C@@H](C(=O)N[C@H](C(=O)N[C@@H](Cc1ccccc1)C(=O)N[C@H](CCCN)C(=O)NC(C(=O)N[C@H](C(=O)NC(C(=O)NCC(=O)N[C@@H](CC(C)C)C(=O)N[C@H](C)C(=O)NC(C(=O)O)C1CCC(O)C(Cl)C1)C1CCC(O)CC1)[C@H](C)O)C1CCC(O)CC1)[C@H](C)O)C1CCC(O)CC1)C1CCC(O)CC1)[C@H](C)O)C1CCC(O)CC1 (stereo not given in full) (33.3333 µM), the “PSMB2 reference mRNA level” value was 0.369.
With Cc1cccc(Nc2nc(-c3ccncc3)cs2)c1 (11.1 µM) the “PSMB2 reference mRNA level” value was 1.45.
